Screen size: about 310,000 compounds; about 14,000 (4.5%) showed an effect of 50% or more. Effects have a minus sign here. Shown is part of a subset that was picked to be rich in strong results.
Each compound was assayed against human ether-à-go-go-related gene (hERG) potassium channel (human, UniProt Q12809) (assay: primary screen, population patch clamp on CHO cells stably expressing hERG; higher = less effect of the substance).
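Also: peak tail current of the secondary pulse compared with the same well before compound.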

human ether-à-go-go-related gene (hERG) potassium channel, sequence (Q12809 whole entry, looked up): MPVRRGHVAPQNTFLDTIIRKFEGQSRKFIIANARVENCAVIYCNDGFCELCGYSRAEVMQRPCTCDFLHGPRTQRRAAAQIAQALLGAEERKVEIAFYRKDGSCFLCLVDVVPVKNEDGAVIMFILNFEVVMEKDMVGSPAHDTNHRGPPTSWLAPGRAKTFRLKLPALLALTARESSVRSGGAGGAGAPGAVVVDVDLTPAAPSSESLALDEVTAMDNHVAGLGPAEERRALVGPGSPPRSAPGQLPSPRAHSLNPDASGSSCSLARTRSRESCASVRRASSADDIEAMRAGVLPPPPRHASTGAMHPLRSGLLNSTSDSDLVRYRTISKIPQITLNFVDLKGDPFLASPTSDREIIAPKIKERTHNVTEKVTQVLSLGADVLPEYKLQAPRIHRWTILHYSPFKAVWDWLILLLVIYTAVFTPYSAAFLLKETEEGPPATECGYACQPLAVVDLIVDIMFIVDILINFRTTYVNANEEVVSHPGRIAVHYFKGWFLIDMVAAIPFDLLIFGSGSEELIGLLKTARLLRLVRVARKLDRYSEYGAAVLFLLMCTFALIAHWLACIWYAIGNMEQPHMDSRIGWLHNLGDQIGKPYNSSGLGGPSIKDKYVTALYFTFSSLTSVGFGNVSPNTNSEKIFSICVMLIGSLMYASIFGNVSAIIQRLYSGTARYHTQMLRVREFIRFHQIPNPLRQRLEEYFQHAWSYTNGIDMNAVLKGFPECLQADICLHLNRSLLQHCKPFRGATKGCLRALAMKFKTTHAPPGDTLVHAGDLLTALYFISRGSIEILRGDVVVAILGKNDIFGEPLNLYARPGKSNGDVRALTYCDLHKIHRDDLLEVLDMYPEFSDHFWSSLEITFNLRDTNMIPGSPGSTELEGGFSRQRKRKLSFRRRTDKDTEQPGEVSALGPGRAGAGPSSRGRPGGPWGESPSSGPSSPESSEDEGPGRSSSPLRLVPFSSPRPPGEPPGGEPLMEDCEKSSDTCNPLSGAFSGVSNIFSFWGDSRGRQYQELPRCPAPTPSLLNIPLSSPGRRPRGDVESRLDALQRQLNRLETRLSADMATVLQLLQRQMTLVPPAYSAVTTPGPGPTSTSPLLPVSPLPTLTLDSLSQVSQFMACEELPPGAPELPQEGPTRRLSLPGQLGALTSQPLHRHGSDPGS

Row | SMILES | hERG current change (%, negative = inhibition) at 10uM
1 | CC(C)=CC(=O)N1CCCC(N2CCN(c3ccc(F)cc3)CC2)C1 (centres unmarked) | -0.816%
2 | O=C(Nc1nnc(-c2ccco2)s1)C1CC1 | -10.2%
3 | Cn1nc(-c2ccc(N3CCCCC3)c(NC(=O)c3ccco3)c2)c2ccccc2c1=O | 9.65%
4 | Cc1ccc(CN2CCN(C(=O)CCN3C(=O)c4ccccc4C3=O)CC2)cc1 | -55.4%
5 | CCCC(C)NC(=O)C1CC(=O)N(CCc2ccc(F)cc2)C1 (centres unmarked) | 9.07%
6 | COc1ccc(NC(=O)CN(C)C(=O)CCCNC(=O)c2ccc(Cl)cc2)cc1 | -30.8%
7 | O=C(CN(Cc1ccc(Cl)cc1)C(=O)c1csnn1)NCc1ccc(F)cc1 | -66.6%
8 | COc1ccc(C(C)=O)cc1CN1C(=O)NC2(CCCCCC2)C1=O | -3.9%
9 | C/C(CC(=O)Nc1ccccn1)=N\NC(=O)c1ccccc1O | 6.73%
10 | Cc1cc(C(=O)CCl)c(C)n1-c1cccc(S(=O)(=O)N2CCOCC2)c1 | -77.4%
11 | CCCCCCCC[n+]1cccc(C(=O)N(CC)CC)c1.[Br-] | 13%
12 | O=C(c1ccccc1)N1CC(COc2ccccc2)OC(c2cccnc2)O1 (centres unmarked) | -5.14%
13 | CCn1c(CC(=O)Nc2cccc(OC)c2)nnc1SCC(=O)Nc1nccs1 | -2.39%
14 | COc1ccccc1CNC(=O)CN(C)Cc1ccc(SC)cc1 | -50.8%
15 | COC1(OC)N=C(N)C2(C#N)C(c3ccc(F)cc3)C12C#N (centres unmarked) | 5%
16 | COc1ccc(C(=O)c2oc3ccccc3c2NC(C)=O)cc1 | 0.829%
17 | O=C(c1ccccc1)c1ccc(-n2ccnc2)c([N+](=O)[O-])c1 | -25.8%
18 | CCCCN(CC)CCCNC(=O)c1cc2c(=O)[nH]c3ccccc3c2s1 | -0.682%
19 | Cc1ccc(C(C(=O)NCc2ccc(F)cc2)N(C(=O)c2csnn2)C2CC2)o1 (centres unmarked) | -56.7%
20 | O=C1Nc2ccccc2N(O)N1c1cc(-c2ccc(Cl)cc2)[nH]n1 | 22.9%
21 | CCN(c1cccc(C)c1)S(=O)(=O)c1c(C)[nH]c(C)c1C(=O)N1CCCCC1 | 5.45%
22 | COc1ccccc1N1CCN(C(=O)Nc2cccc(C)c2)CC1 | -3.99%
23 | Fc1ccc(CN2CCN(c3ncccn3)CC2)cc1 | -3.32%

Row | SMILES | hERG current change (%, negative = inhibition) at 10uM
24 | Cc1ccc(C(=O)C(C)OC(=O)Cn2cnc3c2c(=O)n(C)c(=O)n3C)cc1 (centres unmarked) | -0.153%
25 | Cc1cc(C)cc(NC(=O)C2CCCN2S(=O)(=O)c2ccc3c(c2)C(C)(C)C(=O)N3C)c1 (centres unmarked) | -38.7%
26 | O=C(C1CCCN(S(=O)(=O)c2cccs2)C1)N1CCC(N2CCCCC2)CC1 (centres unmarked) | -61.7%
27 | CCCCNC(=O)c1nn2cc(Br)cnc2c1Br | -62.3%
28 | COc1ccc(CNC(=O)Cn2nc([N+](=O)[O-])c(Br)c2C)cc1OC | -10.2%
29 | COc1ccc(-c2cn(CCC(=O)NCc3ccc(C)cc3)c(-c3ccncc3)n2)cc1 | -21.3%
30 | Cc1ccccc1NC(=O)Cc1cn(C)c2ccccc12 | 15.1%
31 | Cc1cc(C)cc(-n2c(C)cc(/C=C3\C(=N)N4N=C(CC(C)C)SC4=NC3=O)c2C)c1 | 5.86%
32 | CCCCCCNCC(=O)N1CCC(Cc2ccccc2)CC1 | -71.7%
33 | CCOC(=O)C1CCCN(C(=O)c2cccc(S(=O)(=O)N3CCOCC3)c2)C1 (centres unmarked) | 15.6%
34 | Clc1ccc(OCCCN2CCCCC2)c(Br)c1.O=C(O)C(=O)O | -70.7%
35 | COc1ccccc1CNc1ncnc2c1cnn2-c1ccccc1 | -12.1%
36 | COc1ccc2[nH]c3c(c2c1)CCN1C(=O)N([C@@H](C)C(=O)NCc2ccco2)C(=O)[C@]31C | -53.8%
37 | Cc1cc(NC(=O)C23CC4CC(CC(C4)C2)C3)n[nH]1 | -0.917%
38 | COc1ccccc1NC(=O)c1ccc(-n2cccn2)nc1 | 3.91%
39 | Cn1cc(CN2CCC(C(=O)Nc3cccc(-c4cscn4)c3)CC2)cn1 | 5.33%
40 | Cc1ccc(CSc2nn3c(=O)c(C)nnc3s2)cc1 | -13.9%
41 | O=Cc1ccc(-n2nncc2-c2ccc([N+](=O)[O-])cc2)cc1 | -67.3%
42 | N#Cc1nc(-c2cccs2)oc1NCC1CCCO1 (centres unmarked) | -10%
43 | COc1cc2c(cc1OC)CN(CCOc1ccc(Br)cc1)CC2 | -68.8%
44 | CCOC(=O)C1(CCOc2ccccc2)CCN(Cc2cc(OC)cc(OC)c2)CC1 | -79.8%
45 | Cc1ccc2nc(-c3ccncc3)c(NC3CCCCC3)n2c1 | 9.35%
46 | Cc1cccc(NC(=O)Nc2cc(C)on2)c1 | 9.14%

Row | SMILES | hERG current change (%, negative = inhibition) at 10uM
47 | O=C(CN1C(=O)NC2(CCCCCC2)C1=O)c1ccc(OC(F)F)cc1OC(F)F | -35%
48 | COC(=O)CCC(=O)NNC(=O)c1cccc(Cl)c1 | 16.4%
49 | CN(C)CCCN=Cc1c(O)n(CCc2ccccc2)c(=O)[nH]c1=O | -0.99%
50 | CN(CC1CCCN(CCc2ccccc2F)C1)C(=O)c1ccoc1 (centres unmarked) | -66.7%
51 | CCN(C(=O)COC(=O)c1ccc(Cl)cc1N)C1CCCCC1 | -9.34%
52 | O=c1[nH]ncc2c3ccccc3n(Cc3ccccc3)c12 | 15.8%
53 | C=CCn1c(SCc2ccc(C#N)cc2)nnc1-c1ccccc1 | -57.8%
54 | Cc1ccc(S(=O)(=O)NC(=NC2CCCCC2)c2ccccc2)cc1 | -55.2%
55 | Cc1ccc(NC(=O)NCCN2CCCCC2)cc1 | -11%
56 | O=C(/C=C/c1ccc(Br)cc1)NC1CCCCCC1 | -4.17%
57 | CCCCNC(=O)c1nc2ncc(Br)cn2n1 | -21%
58 | O=C(NCc1ccc2c(c1)OCO2)c1ccccc1 | -4.18%
59 | CN1CCN(C(CNS(=O)(=O)c2ccc(F)cc2)c2cccnc2)CC1 (centres unmarked) | -7.43%
60 | COc1ccc(CC(=O)Nc2cccc(-c3ccc4nnc(C)n4n3)c2)cc1OC | -0.118%
61 | COc1ccc(/C=C/C(=O)NC(=S)N2C[C@H]3C[C@H](C2)c2cccc(=O)n2C3)cc1 | -18.2%
62 | CCCn1c(SCC(=O)Nc2ccccc2-c2ccccc2)nnc1-c1ccoc1C | -26%
63 | CC(C)=CCN1CCN(Cc2ccc(C#CC(C)(C)O)s2)CC1CCO (centres unmarked) | -1.88%
64 | O=C(NC(=S)Nc1ccc(CN2CCCCC2)cc1)c1cc2ccccc2o1 | -24.3%
65 | COc1ccc(C2CN(C)CC2C(=O)c2ccc(F)cc2)cc1Cl (centres unmarked) | -78.7%
66 | CC(=O)Nc1nc2ccc(S(=O)(=O)N3CCCCC3)cc2s1 | 11.4%
67 | CCC1Nc2ncnc(N3CCCCC3)c2N(Cc2ccccc2)C1=O.O=C(O)C(F)(F)F (centres unmarked) | -4.8%
68 | CCOc1ccc(/C=N/NC(=O)C2CC2)c(OCC)c1 | 2.21%
69 | CC(=O)N/C(=C\c1ccc(F)cc1)C(=O)N(C)C | 14.2%

Row | SMILES | hERG current change (%, negative = inhibition) at 10uM
70 | CCN(CC)CCCN(C(C)=O)c1nc(-c2cc(OC)ccc2OC)cs1.Cl | -65.8%
71 | CCCN(CC(=O)Nc1ccc(F)c(F)c1F)C(=O)c1ccc(N2CCCC2=O)cc1 | -4.37%
72 | O=C(c1cc(-c2cccnc2)nc2ccc(Cl)cc12)N1CCN(S(=O)(=O)c2cccs2)CC1 | -4.28%
73 | CCC(C)(C)NC(=O)C(c1ccccn1)N(C(=O)c1csnn1)c1ccccc1 (centres unmarked) | 5.39%
74 | COc1ccc(C(=O)CCC(=O)N2CCN(c3ccc([N+](=O)[O-])cc3)CC2)cc1 | -63.8%
75 | COc1cccc(NC(=O)CN(C)C(=O)c2ccc(N3CCOCC3)c([N+](=O)[O-])c2)c1 | -37.6%
76 | CNCCCc1[nH]nc(N)c1C#N | 4.22%
77 | CN1CCN(CCCNC(=O)CCN2C(=O)COc3ccccc32)CC1 | 0.334%
78 | CN(CC(=O)Nc1cccc(F)c1)C(=O)CCCNC(=O)c1ccc(Cl)cc1 | -36.7%
79 | COc1ccc(S(=O)(=O)N2CCCCCC2)cc1C(=O)N(C)Cc1ccc(C)cc1 | -40.3%
80 | CC(=O)c1ccc(-n2nnnc2SCC(=O)Nc2cccc(NC(=O)c3ccco3)c2)cc1 | 6.89%
81 | O=C(Cc1ccccc1)N1CCN(C2CCCC2)CC1 | 0.401%
82 | COc1ccc(C2=NS(=O)(=O)N(C)C(C(=O)NCc3ccc(F)cc3)=C2)cc1OC | -59%
83 | O=C(NCc1ccco1)C1CCC(N2C(=O)c3ccccc3C2=O)CC1 (centres unmarked) | 1.59%
84 | COc1ccc(C(CNC(=O)c2cccc(S(=O)(=O)N3CCCC3)c2)N2CCCC2)cc1 (centres unmarked) | -22.9%
85 | CN(C(=O)COC(=O)c1cc(-c2ccccc2Cl)nc2ccccc12)C1CCS(=O)(=O)C1 (centres unmarked) | -30.9%
86 | CCCCN(CCCNC(=O)Cn1nc(CC)n2c(cc3sc(C)cc32)c1=O)Cc1ccccc1 | -47.1%
87 | COc1ccc(/C(C)=N/NC(=O)c2cc(C)[nH]n2)c(OC)c1 | 1.33%
88 | CCOC(=O)C1CCCN(C(=O)CCn2nnnc2CN2CCOCC2)C1 (centres unmarked) | 18.4%
89 | Cc1cc(C(C)(C)C)oc1C(=O)O | 27.6%

From article PMC4336329 (PLoS ONE, 2015)
